# Screening results deposited in PubChem by Broad Institute.
# YB-1 expr inh: YB-1 expression inhibition | AID 434959 | delta delta Cp (YB-1 minus CDIP) (concentration not given with the values) | U2OS, qRT-PCR YB-1 vs CDIP delta delta Cp, 16 h; hits give high values; zero = DMSO, each unit about twofold | 0.37% of 30,000 active;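 active = delta delta Cp rounded down to an integer at or above 3, about 3 SD of DMSO wells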;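 note: higher means less YB-1 transcript or more CDIP transcript relative to DMSO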
# U2OS ROS induce: raises reactive oxygen species in U2OS cancer cells; U2OS ROS induction, H2DCF-DA fluorescence; ROS induction (% of piperlongumine), % at 10 µM; 2% of 46,000 active; in the data active = ROS induction above about 79%, passing the limit was not always enough;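 note: 0% = DMSO vehicle median and 100% = reference compound median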
# * hit, by the source's call; . = no result shown. Rows were chosen to be rich in hits. Some 2.3% of all compounds tested hit in one or more screens of this group.
SMILES,YB-1 expr inh,U2OS ROS induce
CC(N)Cc1c[nH]c2ccc(OCc3cccs3)cc12 (stereo not drawn),-1.3,99*
CCOC(=O)C1(c2ccccc2)CCN(C(=O)c2c(C)oc3ccc(OC)cc23)CC1,.,80*
Cc1cc(Br)c(NC(=O)C2C(C)(C)C2(C)C)c(Br)c1,-0.34,1
C/C=C(\C)[C@H](O)[C@H](C)/C=C(C)/C=C/C/C(C)=C/Cc1[nH]c(OC)c(OC)c(=O)c1C,-0.53,17
COc1ccc2[nH]cc(CCN)c2c1,0.5,5
C[C@@H]1CCC/C=C/[C@H]2C[C@@H](O)C[C@@H]2[C@@H](O)/C=C\C(=O)O1,0.2,-10
C[C@@H](CO)NC(=O)C1C=C2c3cccc4[nH]cc(c34)C[C@H]2N(C)C1 (stereo partly drawn),-0.27,-9
CC[C@H]1CN2CCc3cc(OC)c(OC)cc3[C@@H]2C[C@@H]1C[C@H]1NCCc2cc(O)c(OC)cc21,1.2,9
C[C@@H]1CN([C@H](C)CO)C(=O)CCCn2cc(nn2)CO[C@@H]1CN(C)C(=O)Oc1ccc2ccccc2c1,-0.28,31
COc1ccc2c(c1OC)CN1CCc3cc4c(cc3C1C2)OCO4 (stereo not drawn),-0.29,-10
CCC(C)[C@H]1C(=O)O[C@H](C(C)C)C(=O)N(C)[C@@H](C(C)CC)C(=O)O[C@H](C(C)C)C(=O)N(C)[C@@H](C(C)CC)C(=O)O[C@H](C(C)C)C(=O)N1C (stereo partly drawn),-0.1,-26
COc1ccc2c(c1OC)C(=O)O[C@H]2[C@H]1c2cc3c(cc2CCN1C)OCO3,6.4*,7
C[C@@H]1C(=O)O[C@H]2[C@H]1CC[C@@]1(C)C=CC(=O)[C@@]3(C)O[C@@]213,4*,-4
C[C@H]1CN([C@@H](C)CO)C(=O)CCCn2cc(nn2)CO[C@@H]1CN(C)C(=O)Oc1ccc2ccccc2c1,-0.25,134*
CC(=O)NC1C(OC2OC(CC(O)C3OC(n4ccc(=O)[nH]c4=O)C(O)C3O)C(O)C(O)C2NC(=O)/C=C/CCCCCCCCCC(C)C)OC(CO)C(O)C1O (stereo not drawn),-0.4,-13
CO[C@H]1[C@@H](O)[C@@H](C)O[C@@H](O[C@@H]2C=C3C(OC(C)=O)CC4(O)C(CC[C@]5(C)[C@@H](C6=CC(=O)OC6)CC[C@]45O)[C@@]3(C)CC2)[C@@H]1O (stereo partly drawn),-0.07,7
CC(C)C[C@H]1C(=O)N2CCC[C@H]2[C@]2(O)O[C@](NC(=O)[C@@H]3C=C4c5cccc6[nH]cc(c56)C[C@H]4N(C)C3)(C(C)C)C(=O)N12,0.36,120*
C[C@H]1CC[C@@H]2[C@@H](C)[C@H]3[C@H](C[C@H]4[C@@H]5CC=C6CC(O[C@@H]7O[C@H](CO)[C@@H](O)[C@H](O[C@@H]8O[C@H](CO)[C@@H](O)[C@H](O)[C@H]8O)[C@@H]7O[C@@H]7O[C@@H](C)[C@H](O)[C@@H](O)[C@H]7O)CC[C@]6(C)[C@H]5CC[C@]34C)N2C1 (stereo partly drawn),-0.8,-26
